Measurements published in ChEMBL document CHEMBL4296182, “CO-ADD screening of NIH NCI Diversity Set V”.
Among all 23,000 compounds or so, about 30 (0.1%) showed an effect of 50% or more. Shown is part of a subset that was picked to be rich in strong results. Results with a measured potency or affinity are listed apart.

system: Pseudomonas aeruginosa; details: Concentration 20 uM; ASSAY_TEST Inhibition of Bacterial Growth; detection method Absorption (OD600); MEDIA CAMHB; plate type 384well; NBS; CORNING #3640; time 18 hr

SMILES	Inhibition
OCc1ncccc1O	3.5%
Oc1ccnc2c(Cl)cccc12	-8.65%
Oc1ccc2ccccc2c1/N=N/c1ccc(F)cc1	0.71%
O=[N+]([O-])c1cccc(/C=C/c2ccccn2)c1	19.15%
CSc1nc(S)c2[nH]c(S)nc2n1	6.05%
Cc1ccc(/N=N/c2ccc(N)cc2C)c(S(N)(=O)=O)c1	-1.43%
COc1ccc(/C(C#N)=C/c2cccnc2)cc1	11.13%
C=CCC(CC)C(=O)NC(=O)N1CCCc2ccccc21 (centres undefined)	-1.54%
C=C1S/C(=N\c2c(C)cccc2Cl)N(C(=O)c2sc3ccccc3c2Cl)C12CCCCC2	-6.03%
COC1OC(CO)C(N=C(C)C)C1O (centres undefined)	-2.66%
c1ccc(Nc2cccc3c(Nc4ccccc4)cccc23)cc1	21.7%
O=C(Nc1cccnc1)c1cccc([N+](=O)[O-])c1	8.42%
COC1OC(O)C(NC(=O)C(F)(F)F)CC1O (centres undefined)	6.88%
O=C1CSCc2nc3ccccc3n21	23.81%
